# Screens from PubChem.
# In the library only some 0.99% were active in any assay of this set; here they are far more common.
# TRHR ag: qHTS for Small Molecule Agonists and Allosteric Enhancers of Human TRH Receptor: Primary Screen for Agonists; TRHR cells, calcium flux fluo-8, FDSS agonist mode; activation, % at 2 µM; hit rate 0.18% among 360,000; in the data active = activation above about 30%; note: 0% is about no effect
#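 TRHR-expressing cells loaded with fluo-8 calcium dye; 23 nL library compound pin-transferred, kinetic FDSS fluorescence (Ex 480/Em 530) recorded about 180 s for agonist-induced calcium release, before a 10 nM TRH EC20 addition for potentiator mode.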
# TRPV1 PAM: HTS Assay for Compounds that Act as Potentiators of the Vanilloid Receptor 1. Transient receptor potential cation channel subfamily V member 1 (Homo sapiens), Q8NER1. TRPV1-expressing cells, Fluo-8 calcium influx, capsaicin EC20 potentiation. potentiation, % at 8.33 µM. hit rate 0.02% among 320,000. AID 540277, 2011; in the data active = potentiation above about 80%; inconclusive = between about 30% and that limit; note: 0% is about no effect
# Target sequence (Q8NER1 whole entry, looked up): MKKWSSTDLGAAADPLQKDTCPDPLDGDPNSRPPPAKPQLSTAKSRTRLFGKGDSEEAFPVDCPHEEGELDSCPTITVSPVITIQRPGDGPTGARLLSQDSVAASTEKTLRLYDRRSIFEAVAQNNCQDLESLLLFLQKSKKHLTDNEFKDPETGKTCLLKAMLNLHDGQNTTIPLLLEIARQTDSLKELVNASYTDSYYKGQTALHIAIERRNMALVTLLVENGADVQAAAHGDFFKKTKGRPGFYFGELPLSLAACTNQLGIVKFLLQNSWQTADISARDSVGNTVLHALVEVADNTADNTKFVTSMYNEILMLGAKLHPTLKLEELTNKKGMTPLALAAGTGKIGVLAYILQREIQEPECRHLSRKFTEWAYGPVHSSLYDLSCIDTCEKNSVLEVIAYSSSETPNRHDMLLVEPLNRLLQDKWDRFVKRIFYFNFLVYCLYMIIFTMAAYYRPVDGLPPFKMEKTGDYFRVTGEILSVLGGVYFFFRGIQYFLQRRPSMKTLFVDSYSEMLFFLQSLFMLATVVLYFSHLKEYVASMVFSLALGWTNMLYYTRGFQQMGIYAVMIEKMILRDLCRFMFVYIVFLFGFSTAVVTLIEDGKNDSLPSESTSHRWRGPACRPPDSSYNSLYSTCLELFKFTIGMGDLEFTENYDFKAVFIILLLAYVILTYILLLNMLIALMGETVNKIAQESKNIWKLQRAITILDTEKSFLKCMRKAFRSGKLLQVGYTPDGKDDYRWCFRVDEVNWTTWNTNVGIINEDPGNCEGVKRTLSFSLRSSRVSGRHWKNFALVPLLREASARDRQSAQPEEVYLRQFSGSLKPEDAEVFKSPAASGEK
#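 Fluo-8 calcium influx in TRPV1-expressing cells, kinetic read (ex 480/em 520 nm). Compound added and read 3 min for agonist activity, followed by capsaicin at EC20 final and 2 min further read for enhancement.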
# TRPML1 blocker: qHTS for Inhibitors of the Human Mucolipin Transient Receptor Potential 1 (TRPML1); hit rate 0.02% among 390,000; activity change, negative = inhibition, % (concentration not given with the values); Mucolipin-1 (Homo sapiens), Q9GZU1; TRPML1-inducible cells, Ca2+ dye fluorescence, FDSS; hits give low values; inhibition of EC80 agonist-evoked calcium signal; in the data active = activity change below about -50%; inconclusive = between about -30% and that limit;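 note: stimulus is agonist 54-4 at its EC80 concentration; % is set by controls: 0 for no effect and ±100 for the full control effect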
#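 TRPML1-DL cells, Tet-induced overnight (~16 h, 37 °C) at 1,500 cells/well, were loaded with Ca8 no-wash dye plus quencher for 45-90 min at room temperature. Compounds were pinned during FDSS kinetic reading; agonist 54-4 at EC80 (4 uM final) then added.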
# TRHR enhancer: qHTS for Small Molecule Agonists and Allosteric Enhancers of Human TRH Receptor: Primary Screen for Enhancers | enhancement, % at 2 µM | hit rate 0.66% among 360,000 | Thyrotropin-releasing hormone receptor (Homo sapiens), P34981 | AID 493056, 2011 | TRHR cells, fluo-8 calcium fluorescence, EC20 TRH enhancement; in the data active = enhancement above about 30%; note: 0% is about no effect
#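 TRHR-expressing cells loaded with fluo-8 calcium dye were read kinetically (ex 480/em 530) during compound addition, then stimulated with an EC20 of TRH (10 nM final). Enhancement of the Gq-mediated intracellular calcium response was scored.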
# TRPML1 agonist: qHTS for Agonists of the Human Mucolipin Transient Receptor Potential 1 (TRPML1) | activation, % (test concentration not listed) | hit rate 0.12% among 410,000 | TRPML1-expressing cells, Ca2+ dye fluorescence, FDSS | AID 624414, 2012; in the data active = activation above about 50%; inconclusive = mostly about 30% to 49%; note: 0% is about no effect
#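 Cells: TRPML1-DL, 1X Tet inducer, ~16 h at 37 degrees C/5% CO2. Dye: ABD Ca8 no-wash + quencher, 45-90 min RT. Read: 10 s baseline, compound add, 110 s agonist phase; 54-4 EC80 (4uM final), 110 s antagonist phase.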
# TRPV1 ag: HTS Assay for Compounds that Act as Agonists of the Vanilloid Receptor 1 | Transient receptor potential cation channel subfamily V member 1 (Homo sapiens), Q8NER1 | TRPV1-expressing cells, Fluo-8 calcium influx, agonist mode | activation, % at 8.33 µM | hit rate 0.19% among 320,000 | AID 540275, 2011; in the data active = activation above about 80%; inconclusive = between about 30% and that limit; note: 0% is about no effect
#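 Cells expressing TRPV1 were dye-loaded with Fluo-8 and read kinetically: 10 s baseline, 3 min after compound (agonist portion), then 2 min after EC20 capsaicin (allosteric enhancer portion). Calcium-bound dye fluorescence at 480/520 nm.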
# Active calls of the source: *; ? = inconclusive; . = no result shown.
SMILES,TRHR ag,TRPV1 PAM,TRPML1 blocker,TRHR enhancer,TRPML1 agonist,TRPV1 ag
CCCCOc1ccc(C(=O)Nc2cccc(-n3cnnn3)c2)cc1OC,0,-23,-1,-1,-1,89*
O=C(Nc1ccc(F)cc1)c1ccc2ncsc2c1,1,-19,6,-8,0,93*
CCCCSc1nc(O)c(C2OC(=O)c3c2ccc(OC)c3OC)c(=O)n1-c1ccccc1 (configuration not stated),0,7,4,31*,-1,2
Cc1ccc(C(=O)OCc2cc3ccccc3[nH]c2=O)cc1,0,4,4,38*,1,13
CCOc1ncccc1C(=O)OCC(=O)Nc1ccc(C)c(S(=O)(=O)N2CCOCC2)c1,-1,14,-1,-4,3,0
O=C(NCc1ccc2c(c1)OCO2)c1cccc(S(=O)(=O)N2CCCC2)c1,0,-6,6,-1,1,5
CCn1cc(S(=O)(=O)c2ccccc2)c(=O)c2cc(F)c(F)cc21,0,.,-2,43*,0,.
CC(C)(C)c1ccc(OCC(=O)Nc2ccncc2)c(Br)c1,0,-3,.,-10,.,97*
COc1ccc(C(=O)Nc2ccc(C(=O)N3CCOCC3)cc2)cc1OC,0,14,1,32*,0,-2
S=C(NCCc1c[nH]c2ccccc12)NC1CCCC1,1,-14,6,-2,-1,?
COc1ccc2c3c(cccc13)C(=O)CC2,122*,-13,-16,8,19,?
N#CC1=C(N)OC2=C(CC/C2=C\c2ccccc2)C1c1ccccc1 (configuration not stated),0,-7,-8,13,55*,3
COc1ccccc1C(=O)NC(CCSC)C(=O)OC(C)C(N)=O (configuration not stated),-1,-4,-2,36*,1,1
Cc1cc2n(n1)C(c1sccc1C)Nc1c(C)cccc1-2 (configuration not stated),-2,-4,22,18,1,-9
COc1ccc(Cl)cc1NC(=O)Cn1nnc2sc(-c3ccccc3)cc2c1=O,1,.,-22,-3,1,.
NNC(=O)CNC(c1ccccc1)c1cc(Br)ccc1NC(=O)c1ccc(Br)cc1 (configuration not stated),-1,-4,-7,3,1,-1
C=CCN1C(=O)/C(=C/c2ccc(O)c(OC)c2)S/C1=N/c1nccs1,72*,-9,-16,5,18,?
O=c1cc(N2CCCC2)c2ccccc2o1,0,2,6,35*,1,4
Cc1cc(C(=O)COc2cccc3cccnc23)c(C)n1C,-1,16,-2,6,4,4
COc1cc2c(NC3CCN(C)CC3)nc(N3CCCCC3)nc2cc1OCCOCCN1CCCC1,.,.,.,.,0,.
CCC(=O)N1CCc2cc(CNC(=O)Nc3cc(C)ccc3C)ccc21,0,.,-2,1,1,.
Cc1ccccc1SCCNC(=O)c1ccccc1Br,-1,-3,37,33*,2,?
CCSc1ncc(Cl)c(C(=O)Nc2ccccc2)n1,-1,-14,-17,36*,3,?
NNc1nc(-c2ccccc2)cc(-c2ccccc2)n1,0,-10,14,-3,4,13
C=CCn1c(=O)[nH]c2nc3cc(N=CN(C)C)c(C)cc3nc2c1=O,43*,-6,-3,-2,25,27
SMILES,TRHR ag,TRPV1 PAM,TRPML1 blocker,TRHR enhancer,TRPML1 agonist,TRPV1 ag
COc1ccc(C(=O)C=Cc2ccc3c(c2)OCO3)cc1OC,.,.,19,.,0,.
O=C1c2ccccc2C(=O)N1c1nc(-c2ccc(Cl)cc2)cs1,.,.,.,.,0,.
O=C1C2CCCCN2C(=O)N1CCCCN1CCN(c2cccc(Cl)c2)CC1 (configuration not stated),1,24,-13,32*,0,0
O=C1N/C(=N\S(=O)(=O)c2ccccc2)S/C1=C\c1cc([N+](=O)[O-])ccc1O,114*,-1,2,40*,51*,29
CN(C)/[N+]([O-])=N\Oc1cc(OC(=O)c2ccc(N)cc2)c([N+](=O)[O-])cc1[N+](=O)[O-],.,.,18,.,2,.
CCOc1ccc(S(=O)(=O)N2CCN(c3nc(-c4ccccc4)nc4ccccc34)CC2)cc1OCC,.,.,.,.,0,.
Cc1cccc2cc(C(c3nnnn3C(C)(C)C)N(Cc3ccco3)CC3CCCO3)c(=O)[nH]c12 (configuration not stated),0,-15,-10,-3,1,?
COc1cc(-c2nn3c(-c4cc(-c5ccccc5)n[nH]4)nnc3s2)cc(OC)c1OC,.,.,.,.,1,.
Cc1ccc(-c2nc3nc(C)cc(N4CCN(c5cccc(C)c5C)CC4)n3n2)cc1,1,.,4,-1,0,.
O=c1[nH]c(-[n+]2ccccc2)c(/C=N/NC([S-])=Nc2ccccc2)s1,56*,-10,-1,3,3,?
Cn1c(=O)[nH]c(=O)c2c1nc(N1CCOCC1)n2Cc1ccccc1,0,.,-10,6,-1,.
S=c1[nH]nc(-c2ccccn2)n1/N=C/c1ccc(Br)s1,0,5,-30,-1,78*,-1
CC1N(C(=O)N(C)C)CCN1S(=O)(=O)c1ccccc1 (configuration not stated),-1,6,10,36*,0,-2
CS(=O)(=O)/C=C/c1nc(Nc2cc(F)cc(F)c2)c2ncn(CC(F)F)c2n1,-1,.,.,1,.,.
COc1cccc(NC(=O)/C(C#N)=C/c2ccc(-c3ccc(C)cc3)o2)c1,34*,.,9,8,?,.
c1ccc(-c2csc3ncnc(Sc4nnnn4-c4ccccc4)c23)cc1,.,.,.,.,0,.
O=C(Nc1ccc(C(=O)N2CCCCC2)cc1)c1ccc(Br)cc1,-1,-27,3,1,0,24
COc1cccc(NC(=O)C2CCCN2S(=O)(=O)c2ccc3nc(-c4ccccc4)[nH]c3c2)c1 (configuration not stated),1,.,-2,-5,2,.
